The values below come from PubChem BioAssay AID1240 (Sanford-Burnham Center for Chemical Genomics, 2008).

Among all 50,000 compounds or so, about 800 (1.6%) showed an effect of 50% or more. The full list was thinned out, with strong results kept by preference.

For the experiment, the target named is Bcl-2-like protein 10 (Homo sapiens) (UniProt Q9HD36). Nature of the experiment: Phenotype converters, Bcl-B/TR3 peptide binding displacement, primary biochemical FP (AID 1240).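 Note: 0% = Bcl-B with tracer peptide and DMSO and 100% = tracer peptide lacking Bcl-B.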 The conditions noted are these: GST-Bcl-B / FITC-TR3 peptide fluorescence polarization; stronger effect = higher value; compound at 3.75 mg/L. On the technique in general: Polarisation of emitted light reports the rotation of a fluorescent probe.
Chain of Bcl-2-like protein 10 (Homo sapiens) (Q9HD36 whole entry, looked up): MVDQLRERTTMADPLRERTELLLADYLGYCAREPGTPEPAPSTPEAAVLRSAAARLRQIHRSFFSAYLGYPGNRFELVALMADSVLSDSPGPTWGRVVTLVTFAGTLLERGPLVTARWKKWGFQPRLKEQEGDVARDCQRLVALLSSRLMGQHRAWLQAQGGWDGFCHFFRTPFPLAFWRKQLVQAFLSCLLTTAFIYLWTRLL
As to `COc1cc(/C=C2/SC(=S)N(CCC(=O)O)C2=O)cc(Br)c1O`, the displacement was -13.7%.

In the case of `O=C1C(NC2CCCCC2)=C(N2CCCCC2)C(=O)c2ccccc21`, the displacement was 7.4%.

For `Cc1ccc(C)c(NC(=O)c2c(-c3ccccc3Cl)noc2C)c1`, the displacement came to 9.9%.

Take `OCc1c(O)cnc2ccccc12`: the displacement was 19.4%.

Regarding `CCOc1ccc(N(CC(=O)Nc2ccccc2OCC)S(=O)(=O)c2ccc(SC)cc2)cc1`, the displacement worked out at 15.2%.

Turning to `O=C1NC(=Nc2cccnc2)S/C1=C\c1ccc(Br)cc1`, the displacement is 12.1%.

On to `COc1ccc(C2=N/C(=C/c3ccc(F)cc3)C(=O)N2c2ccc(O)cc2)cc1`, for which the displacement was determined as 9%.

With `CC(=O)C1=C(O)C(=O)N(C)C1c1ccccc1[N+](=O)[O-]` (configuration not stated), the displacement is 2.8%.

Regarding `COc1ccc(NC(=O)/C(C#N)=C/c2cn(CC(=O)Nc3ccccc3)c3ccccc23)cc1`, the displacement is -21.4%.

In the case of `CCCC1=C(C(=O)OCC)C(c2ccc(CC)cc2)NC(=O)N1` (configuration not stated), the displacement came out at -8.5%.

On to `O=C1c2ccc3c4c(ccc(c24)C(=O)N1Cc1ccco1)CC3`, for which the displacement was 9.5%.

Turning to `COC(=O)C1=C(C)N(c2ccc(C)cc2)/C(=C\c2ccc(OCC(=O)Nc3ccccc3Cl)cc2)C1=O`, the displacement is 7.6%.

On to `CCc1c(C)nc2ccc(C)cc2c1SCC(=O)O`, for which the displacement was 9.8%.

`O=C1OC(c2ccccc2F)=N/C1=C\c1ccccc1[N+](=O)[O-]`: the displacement was 4.1%.

With `Cc1ccc(-c2nc(N/N=C/c3cccc(F)c3)c3ccccc3n2)cc1`, the displacement was 5%.

Consider `Cc1ccc(N2C(=O)C(Cl)=C(Nc3ccccc3F)C2=O)c(C)c1`, for which the displacement came to 71.5%.

On to `Cc1ccc(-c2nc3cc(Cl)ccc3o2)cc1NC(=O)c1ccc2c(c1)OCCO2`, for which the displacement was 102%.

Take `C=CCOC(=O)C1=C(C)NC(=S)NC1c1ccccc1OCC` (configuration not stated): the displacement was 2.1%.

`Cc1ccc2nsnc2c1NC(=O)c1ccc(-c2cccc(Cl)c2)o1`: the displacement worked out at 1.4%.

As to `CC(C)CN1C(=O)/C(=C/c2cn(-c3ccccc3)nc2-c2cccs2)SC1=S`, the displacement is 34.6%.

For the compound `CN(c1ccccc1)c1ccc(C=C2C(=O)NC(=O)NC2=O)cc1`, the displacement stood at 19.6%.

As for `O=C(Nc1cccc(-c2nc3cc(Cl)ccc3o2)c1)c1ccc2c(c1)OCCO2`, the displacement came out at 105%.

`COc1cc(C=Nc2c(C)n(C)n(-c3ccccc3)c2=O)c([N+](=O)[O-])cc1OC`: the displacement came to 130%.

As for `CC1CCC2(CC1)C(C#N)=C(SCC(N)=O)NC(=O)C2C#N` (configuration not stated), the displacement was -7.2%.

For the compound `CC1=C(C(=O)Nc2cc(Cl)ccc2C)C(c2ccccc2Br)NC(=S)N1` (configuration not stated), the displacement worked out at -8.3%.

On to `COc1ccc(-c2nn(-c3ccccc3)cc2C=O)cc1[N+](=O)[O-]`, for which the displacement is -1.7%.

As to `CCCC1=NN2C(=N)/C(=C/c3ccc(-c4ccc([N+](=O)[O-])cc4Br)o3)C(=O)N=C2S1`, the displacement was 129%.

For `COc1cc(C(=O)Nc2cccc(-c3cc4ccccc4oc3=O)c2)cc(OC)c1OC`, the displacement is 3.9%.

Regarding `Fc1ccc(/C=N/Nc2nnc(-c3ccccc3)c(-c3ccccc3)n2)cc1`, the displacement was found to be 5.2%.

On to `CCN(CC)CCC(=O)c1ccc2c(c1)OCO2`, for which the displacement was -5.3%.

For `COc1ccc(C2C(C(C)=O)=C(O)C(=O)N2c2nc3ccccc3s2)cc1OC` (configuration not stated), the displacement was found to be -10.4%.

As to `CC1=C(C(=O)OC(C)C)C(c2ccc(F)cc2)NC(=O)N1` (configuration not stated), the displacement worked out at 6.9%.

Regarding `CC(=O)N/C(=C\c1ccc(F)cc1)C(=O)NC(C(=O)O)C(C)C` (configuration not stated), the displacement was determined as 81.8%.

In the case of `O=C(CN1C(=O)/C(=C/c2ccc(Br)cc2)SC1=S)Nc1ncc(Cc2cccc([N+](=O)[O-])c2)s1`, the displacement is 17.9%.

Regarding `CCN1C(=O)c2cccc3c(NC(=O)c4cccs4)ccc1c23`, the displacement turned out to be -29.9%.

Turning to `Cc1ccc(C(=O)Nc2cccc(NC(=O)c3ccco3)c2)cc1C`, the displacement was 60.4%.

As for `N#C/C(=C\c1ccc(-c2cccc(Cl)c2)o1)c1ccc(Cl)cc1`, the displacement worked out at -3.8%.

For `COc1ccc(NC(=O)CN(c2ccccc2Cl)S(C)(=O)=O)cc1OC`, the displacement was 3.6%.

Consider `COc1ccc(C(=O)Nc2ccc(Br)c(C)c2)c(OC)c1`, for which the displacement is 14.5%.

Take `CCOc1cc(/C=C2\SC(=Nc3cccc(Cl)c3C)NC2=O)ccc1O`: the displacement is -11.7%.

With `COC(=O)C1=C(C)N(c2ccccc2F)C(=O)/C1=C\c1ccc(F)cc1`, the displacement amounted to 2.3%.

With `N#C/C(=C/c1ccc(O)cc1)C(=O)Nc1cccc(Br)c1`, the displacement is -32.7%.

As for `CC(Oc1ccccc1)C(=O)NCc1cccnc1` (configuration not stated), the displacement was 3.9%.

As to `O=C(Nc1cccc(-c2nc3ccccc3s2)c1)c1ccc2c(c1)OCCO2`, the displacement came out at 5.6%.

In the case of `COc1cc(/C=C2/C(=O)NC(=O)N(c3cccc(C)c3)C2=O)ccc1OCCOc1ccccc1`, the displacement came to 19%.

As to `OCCNCCOc1cccc(Cl)c1Cl`, the displacement came to 2.8%.

On to `O=C(Nc1ccc(-c2nc3ncccc3o2)cc1)c1ccc(Br)o1`, for which the displacement is -1.9%.

Consider `Oc1ccc(Br)cc1CN1CCN(Cc2c[nH]c3ccccc23)CC1`, for which the displacement was found to be -2.7%.

In the case of `O=C1N=c2ccc(Cl)cc2=C1c1sc(NS(=O)(=O)Cc2ccccc2)nc1O`, the displacement was -7.2%.

Take `O=C(CCN1C(=O)/C(=C/c2cccs2)SC1=S)Nc1cccnc1`: the displacement amounted to 135%.

`c1ccc(C2=C(c3ccccc3)N3CCN=C3S2)cc1`: the displacement came to 6.4%.

Take `CC1(C)CC(=O)C(Sc2ccc([N+](=O)[O-])cc2)=C(O)C1`: the displacement is 17%.

Take `O=C(NCCN1CCCC1=O)Nc1ccccc1`: the displacement was 10.9%.

Turning to `Cc1ccc(C=C2C(=O)N(C)C(=O)N(C)C2=O)cc1`, the displacement stood at 79.7%.

As to `O=C(c1cccc(F)c1)N1CCN(C(=O)c2cccc(Cl)c2)CC1`, the displacement is -18.6%.

`COc1c(Cl)ccc(Cl)c1C(=O)NCCc1ccccc1`: the displacement was found to be -18.4%.

Regarding `CCOC(=O)C1=C(O)/C(=C/c2ccccc2)SC1=Nc1ccc([N+](=O)[O-])cc1`, the displacement was -0.9%.

Turning to `Cc1cc(C(=O)O)ccc1-n1c(C)ccc1C`, the displacement came to 81.4%.

In the case of `CC1(C)Cc2ccccc2C(N/N=C/c2ccc(Cl)cc2)=N1`, the displacement was -3.6%.

On to `CC(C)(C)c1ccc(/C=C2\NC(=S)NC2=O)cc1`, for which the displacement was -20.2%.

As to `CCOC(=O)C1=C(O)/C(=C/c2ccc(O)cc2)SC1=Nc1ccc(Cl)cc1`, the displacement was 104%.

`CCOC(=O)c1ccc(NC(=O)CN(c2ccc(Oc3ccccc3)cc2)S(C)(=O)=O)cc1`: the displacement was -2.7%.

In the case of `COc1cc([N+](=O)[O-])ccc1-c1ccc(/C=C2\C(=O)NC(=O)N(c3ccc(Cl)cc3)C2=O)o1`, the displacement worked out at 14%.

Take `CCc1ccccc1N1C(=O)/C(=C/c2cc(C)n(C)c2C)C(=O)NC1=S`: the displacement came out at 8.1%.

Take `CCOc1cccc(=[O+]CC)c2c(C)oc(C)c12`: the displacement was found to be 154%.

Regarding `COC(=O)c1ccc(NC(=O)c2ccoc2C)cc1`, the displacement came to -2.7%.

For `O=C1/C(=C/c2ccc(O)cc2)SC(=S)N1Cc1ccco1`, the displacement came out at -13.3%.

For the compound `COc1cccc(OCCn2cc(C=C3C(=O)NC(=S)NC3=O)c3ccccc32)c1`, the displacement is 36.6%.

As to `O=C1/C(=C\c2ccc(-c3ccccc3Cl)o2)SC(=S)N1Cc1ccccc1`, the displacement was 10%.

As to `CCc1ccc(OCC(=O)Nc2ccc(O)c(-c3nc4cc(C)ccc4o3)c2)cc1`, the displacement was 7.4%.

On to `CC(=O)NC1=NC(=O)/C(=C\c2cccc(F)c2)S1`, for which the displacement came out at -29.1%.

On to `COc1ccc(N2C(=O)/C(=C/c3ccc(-c4ccccc4[N+](=O)[O-])o3)SC2=S)cc1`, for which the displacement stood at 11.9%.

Consider `CC(=O)c1ccc(NC(=O)c2ccc3c(c2)C(=O)N(c2ccc(C)c(C)c2)C3=O)cc1`, for which the displacement was 8.9%.

Consider `CC1=NN(c2ccccc2)C(=O)C1C(C)C[N+](=O)[O-]` (configuration not stated), for which the displacement was determined as -9.8%.

Regarding `CCOc1ccc(C(=O)Nc2ccc3c4c(cccc24)CC3)cc1[N+](=O)[O-]`, the displacement was 14.7%.

`N#Cc1c(/N=C\c2ccc(N3CCOCC3)c([N+](=O)[O-])c2)sc2c1CCCC2`: the displacement was 81.3%.

In the case of `COC(=O)C1=C(C)N=c2s/c(=C\c3ccccc3Cl)c(=O)n2C1c1cccs1` (configuration not stated), the displacement is 84.9%.

In the case of `NC1=NC(=O)/C(=C\c2ccc(S(=O)(=O)O)cc2)S1`, the displacement was found to be 12.8%.

`O=C(c1ccc2nc3c4ccccc4c4ccccc4c3nc2c1)N1CCOCC1`: the displacement is 18.3%.

Take `O=C1CC(c2ccccc2)CC2=C1C(c1ccc(F)cc1)Nc1ccccc1N2` (configuration not stated): the displacement is 2.3%.

Regarding `COc1ccc(-n2nc3cc(C)c(NC(=O)c4cc5ccccc5o4)cc3n2)cc1`, the displacement was 2.4%.

As for `CCN1CCN(CC(O)CN2CCn3c4c(c5cc(C)ccc53)CCCC42)CC1` (configuration not stated), the displacement was 24.7%.

As for `CN1C(=O)/C(=C\c2cn(CCOc3ccc(Br)cc3)c3ccccc23)SC1=S`, the displacement worked out at 3.5%.

For the compound `CN1C(=O)/C(=C/c2ccc3c(c2)OCO3)SC1=S`, the displacement was found to be 80.3%.

Turning to `O/N=C/c1cn(-c2ccccc2)nc1-c1ccccc1`, the displacement was 10%.

In the case of `O=C(Nc1ccc(-c2nc3ccccc3s2)cc1)c1cc2ccccc2o1`, the displacement is -6.9%.

Turning to `O=C1c2ccccc2-c2onc3ccc(NC4CCCCC4)c1c23`, the displacement is 59.4%.

As for `Cc1ccc(S(=O)(=O)N2CCCCCC2)cc1`, the displacement came out at -12.9%.

For the compound `Cc1ccc(N2C(=O)/C(=C/c3cc(C)n(C)c3C)C(=O)NC2=S)cc1`, the displacement turned out to be 97%.

`CCOC(=O)c1c(NC(=O)c2ccc(OC(C)C)c(OCC)c2)sc2ccccc12`: the displacement was found to be 80%.

As for `O=C(/C=C/c1ccco1)Nc1ccc(-c2nc3ncccc3o2)cc1`, the displacement was -8.2%.

As to `Cn1c(CNc2ccc(O)cc2)nc2ccccc21`, the displacement is 76.7%.

With `NC1=NC(=O)/C(=C\c2ccccc2Cl)S1`, the displacement was 13.2%.

In the case of `O=C(N/N=C/c1ccc(Cl)c(Cl)c1)C1CC(=O)N(c2ccccc2)C1` (configuration not stated), the displacement came out at -9.3%.

`Cc1ccc(OCC(=O)O/N=C(\N)Cc2ccc([N+](=O)[O-])cc2)c(C)c1`: the displacement was determined as 5.9%.

As to `O=C(/C=C/c1ccc(-c2ccccc2[N+](=O)[O-])o1)Nc1cccnc1`, the displacement was found to be 73.1%.

In the case of `CCOC(=O)c1c(NC(=O)c2cc(Cl)ccc2[N+](=O)[O-])sc(C(=O)N(CC)CC)c1C`, the displacement is -1.1%.

In the case of `O=C(/C=C/c1ccc(-c2cccc(C(F)(F)F)c2)o1)c1ccc(F)cc1`, the displacement stood at -28.8%.

For the compound `Oc1ccc(/C=N/Nc2nc3ccccc3s2)c(O)c1`, the displacement was 11.1%.

Regarding `O=C(Nc1sc2c(c1C(=O)N1CCCCC1)CCCCC2)c1ccc([N+](=O)[O-])cc1`, the displacement came out at -2.1%.

For `COc1cc2c(cc1NCc1cccc([N+](=O)[O-])c1)oc1ccccc12`, the displacement was -6.6%.

Take `O=C(Nc1ccc(-c2nc3ccccc3s2)c(O)c1)c1ccc2c(c1)OCCO2`: the displacement is -3.8%.

As for `COc1ccc(C2CC(c3ccc(F)cc3)=NN2c2cccc(F)c2)cc1OC` (configuration not stated), the displacement is -6.2%.

For `O=C1OC(c2ccccc2)=C/C1=C/c1ccc2c(c1)OCO2`, the displacement was determined as -0.2%.

On to `O=C(Nc1cc(-c2nc3ccccc3s2)ccc1Cl)c1ccc([N+](=O)[O-])cc1`, for which the displacement worked out at 90.8%.

As to `CCN1C(=O)/C(=C\c2cccc(OCc3cccc4ccccc34)c2)SC1=S`, the displacement came out at 4.6%.

As to `COc1cccc(/C=C2/SC(=S)N(CCC(=O)Nc3c(C)n(C)n(-c4ccccc4)c3=O)C2=O)c1`, the displacement was 7.7%.
